The full list was thinned out, with hits kept by preference.
Dicer inh: inhibitors of human Dicer processing of pre-microRNA; AID 1347074; cat-ELCCA pre-miR-21 Dicer processing, chemiluminescence; hits give high values; 47,000 tested, 6% active; z-score at 25 µM; in the data active means z-score above about 3, passing the limit was not always enough;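 further: plate controls were vehicle for no effect and no enzyme for full effect; higher signal means more uncleaved substrate so more Dicer inhibition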
* hit, by the source's call.

SMILES | Dicer inh
c1ccc(CCN2CN(CCCN3CCOCC3)c3nc4ccccc4n3C2)cc1 | -1.4
O=C(O)CCC(=O)Nc1ccc(C(=O)O)c(O)c1 | 6.1*
Cc1ccc(Cl)cc1NC(=S)N(N)CCO | 0.76
COc1ccc(OC)c(S(=O)(=O)N(C(=O)c2cccnc2)c2ccc3oc(=O)sc3c2)c1 | 1.4
CCOc1ccc2c(c1)-c1c(sn(-c3ccccc3OC)c1=S)C(C)(C)N2 | 0.92
c1ccc2c(c1)NC(c1ccc3c(c1)OCCO3)n1cccc1-2 (stereo not given) | 2.6
Cc1ccc(N2OC3C(=O)NC(=O)C3C2c2ccc(Cl)cc2)cc1 (stereo not given) | 0.62
O=C1c2oc3ccccc3c(=O)c2C(c2ccc(O)cc2)N1Cc1ccccc1Cl (stereo not given) | 1
Cc1ccc(C(Nc2ccccn2)c2ccc3ccc(C)nc3c2O)cc1 (stereo not given) | -0.45
COc1ccccc1C1CC(=O)C2=C(C1)NC(C)=C(C(=O)OC(C)C)C2c1cccs1 (stereo not given) | 1
Cc1ccc(Nc2cc(C)nc3ccc(C)cc23)cc1 | -0.61
O=C(Nc1nc2ccccc2s1)c1cc(Br)ccc1Cl | 0.28
O=C1/C(=C/c2c(F)c(F)c(F)c(F)c2F)SC(=S)N1/N=C/c1ccc(Cl)cc1Cl | 12*
COC(=O)c1sc(S(C)(=O)=O)c(C#N)c1-c1cc(C(C)(C)C)oc1C | 8
O=c1oc2ccccc2n1-c1nc2ccccc2o1 | 5.6*
O=c1c(Cc2ccccc2)c(O)c2cccc3c4ccccc4n1c23 | -1.5
Cc1nnc2c3c4c(sc3ncn12)CC(C)CC4 (stereo not given) | 0.82
Cc1csc2ncnc(Sc3ccccc3N)c12 | -5.5
CCOC(=O)/C(C#N)=C/c1csc([N+](=O)[O-])c1 | 3.1*
CC(=O)N1CCC(=O)Nc2ccccc21 | -0.11
CCc1ccc(CNc2nc3ccccc3n2CCN(CC)CC)cc1 | 3.3*
CCOc1cc(C(Nc2cc(C)ccn2)c2ccc3cccnc3c2O)ccc1OC (stereo not given) | -0.73
c1ccc(CN2CCN(C3CCCC3)CC2)cc1 | -0.01
CCc1ccc(-c2nc3cc(NS(=O)(=O)c4ccccc4)ccc3o2)cc1 | 2
CCOC(=O)c1nnn(-c2nonc2N)c1CN(C)c1ccccc1 | -0.22
SMILES | Dicer inh
Cc1ccc2oc3c(c(=O)c2c1)C(c1ccccc1)N(Cc1ccc2c(c1)OCO2)C3=O (stereo not given) | 0.88
COc1ccc(S(=O)(=O)N2CCN(Cc3ccc4c(c3)OCO4)CC2)cc1 | 8
O=C(O)c1cccc2c1NC(c1ccc(Br)cc1)C1CC=CC21 (stereo not given) | -0.72
CCOC(=O)N1CCN(CC(O)COc2cc(C)cc(C)c2)CC1 (stereo not given) | 2.6
CCOC(=O)c1c(N/N=C/c2ccc(C(F)(F)F)cc2)n[nH]c1C | -0.07
Cc1ccc2nc(Cc3ccc4nc(N)sc4c3)oc2c1 | 4.7*
Cc1cc(C)c(C(=O)CC(=O)c2ccccc2Cl)c(O)c1 | 1.4
COc1ccc(C2CC(=O)C3=C(C2)Nc2ccccc2NC3c2ccc(F)c(Br)c2)cc1 (stereo not given) | 5.2*
C=CCN1C(=O)C(O)(CC(=O)c2ccc3c(c2)CCCC3)c2ccccc21 (stereo not given) | 1.3
Cc1cc(C)cc(Oc2coc3cc(OC(=O)c4ccco4)ccc3c2=O)c1 | 1.9
C=C(C)c1cccc(C(C)(C)NC(=O)N2CCN(c3ccccn3)CC2)c1 | 1.4
O=C(Nc1ccccc1)Nc1cccc(NC(=O)Nc2ccccc2)c1F | -0.34
O=S(=O)(n1nccc1C(c1ccccc1)c1ccccc1)C(F)(F)F | 0.02
Nc1nc(Nc2ccc(F)cc2)sc1C(=O)c1ccccc1 | 4.2*
Cc1nc(C)c(-c2ccn(S(=O)(=O)c3ccc(Cl)cc3)n2)o1 | 0.48
O=C(C1CCCN(S(=O)(=O)c2ccc(Cl)cc2)C1)N1CCc2ccccc2C1 (stereo not given) | -1.2
CCOc1cccc2c1N(C(C)=O)C(C)(C)C(=S)C2=C1SC(C(=O)OC)=C(C(=O)OC)S1 | 0.96
CC(C)Oc1c(N2CCOCC2)c(=O)c1=O | 5.3*
CCOC(=O)Cc1c(SC)c2ccccc2n1C | 2.1
CC(=O)c1cc2cc(Cl)cc(Cl)c2oc1=O | -0.41
Cc1ccc(S(=O)(=O)Nc2ccc3c(c2)Cc2cc(Br)ccc2-3)cc1 | 3.4*
COC(=O)C1=NOC2C(=O)N(c3ccc(OC)cc3)C(=O)C12 (stereo not given) | 1
Cc1ccc(-c2noc(COc3ccc(Cl)cc3C)n2)cc1 | 5.7*
COc1ccc(-c2nnc(SCc3cccc4ccccc34)o2)cc1 | -0.09
CSC(=S)N(C)NC(=O)Nc1c(-c2c(Cl)cccc2Cl)noc1C | -0.93
